Assay outcomes deposited in PubChem by National Center for Advancing Translational Sciences (NCATS).
An excerpt weighted towards active compounds, which were near 2.5% of everything screened.
Cruzain Triton = cruzain (T. cruzi) inhibition with detergent; 0.43% of 200,000 active; purified cruzain, Z-FR-AMC fluorescence, 0.01% Triton; Potency, µM, without a hit: max response, negative = inhibition, most hits filed as inhibitors; P25779; AID 1478;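 further: plate controls were neutral wells for no effect and buffer without enzyme for full effect; nearly all actives have a fitted effect of over 40% in size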
Target sequence (P25779 123-467 limits assumed): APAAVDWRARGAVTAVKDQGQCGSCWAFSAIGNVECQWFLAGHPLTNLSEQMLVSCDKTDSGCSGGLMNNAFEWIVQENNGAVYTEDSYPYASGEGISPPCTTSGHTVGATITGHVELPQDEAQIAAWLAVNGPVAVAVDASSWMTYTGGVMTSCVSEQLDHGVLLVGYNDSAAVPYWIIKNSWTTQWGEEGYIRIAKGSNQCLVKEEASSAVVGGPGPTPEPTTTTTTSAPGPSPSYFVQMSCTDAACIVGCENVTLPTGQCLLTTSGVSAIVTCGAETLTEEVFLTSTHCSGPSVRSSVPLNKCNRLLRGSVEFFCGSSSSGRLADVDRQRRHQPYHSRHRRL
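Cruzain (1.5 nM) preincubated 15 min at RT with compound in 100 mM sodium acetate pH 5.5, 5 mM DTT, 0.01% Triton X-100. Reaction started with 2 uM Z-FR-AMC; AMC fluorescence (ex 360/em 450 nm) change over 60 s gave rate.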
Cruzain inh noDet = blocks cruzain activity in detergent-free assay | purified cruzain, Z-FR-AMC fluorescence, no detergent | Potency, µM, without a hit: max response, negative = inhibition, usual class: inhibitors | 2.3% of 200,000 active | P25779;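 further: plate controls were enzyme without inhibitor for no effect and buffer without enzyme for full effect; nearly all actives have a fitted effect of over 40% in size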
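Detergent-free condition (0.00005% Triton X-100) in acetate buffer pH 5.5 with DTT. 1.5 nM enzyme and compound were pre-mixed 15 min, then 2 uM Z-FR-AMC substrate added; reaction progress from fluorescence change between first and third reads (60 s).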
* hit, by the source's call; u = inconclusive. The call rests on the fitted dose curve; in most records, active means well fitted curve in the direction sought with a large enough effect; inconclusive means small, poorly fitted or top-dose-only effect, or another doubt; inactive means no such curve, though single readings can be large; an effect the other way counts as inactive or inconclusive. Potency means the concentration at half of the fitted maximal effect.

SMILES	Cruzain Triton	Cruzain inh noDet
Cc1nc(NC(=S)NC(=O)COc2ccc(Cl)cc2)ccc1Br	1%	u
Cc1c(NC(=O)c2ccc(Cl)cc2)cc(C(C)C)c(O)c1S(=O)(=O)c1ccc(Cl)cc1	0%	32µM*
COc1cccc(NC(=O)CSc2nc(=O)n(Cc3ccco3)c3c2CCC3)c1	-4%	-14%
CCOP(=O)(OCC)c1nc(-c2ccc(C)cc2)oc1NCc1ccccc1	-10%	u
Cc1c(CCNC(=O)c2ccc(Br)o2)sc2nc(-c3ccc(F)cc3)nn12	-6%	u
CCOC(=O)N1CCN(C2CC(=O)N(c3ccc(C)cc3)C2=O)CC1 (stereo not given)	7%	4%
Cc1ccc(-c2csc(N(CCc3ccccc3)C(=O)COc3ccccc3)n2)cc1	3%	-20%
CC(=NC1CCCCC1)c1ccccc1O	0%	0%
CCOc1ccc(-n2c(SCC(=O)Nc3cc(OC)c([N+](=O)[O-])cc3C)nc3ccccc32)cc1	-2%	7.9µM*
CC(C)c1ccc(/C=C/C(=O)NC2CCCCC2)cc1	-2%	8%
CCc1ccc(OCC2c3cc(OC)c(OC)cc3CCN2C(=O)Cc2ccc(OC)c(OC)c2)cc1 (stereo not given)	0%	u
COc1cc(NC(=O)COC(=O)CNC(=O)c2ccc(Cl)cc2)c(C)cc1[N+](=O)[O-]	13µM*	10µM*
CCn1c(CNC(=O)C23CC4CC(CC(C4)C2)C3)nnc1SCC(=O)Nc1ccc(C)cc1	1%	u
Cc1ccc(-n2c(=O)c3c(C)c(C(=O)N(C)C)sc3n(CC(=O)C(C)(C)C)c2=O)cc1C	3%	0%
CNC(=O)C1CCN(Cc2cc3ccccc3n2Cc2cccc(C)c2)CC1	0%	8%
CCS(=O)(=O)N1CCc2cc(C(=O)NCc3ccccc3)ccc21	-3%	-10%
COc1ccc(OC)c(CCNC(=O)c2cnn(-c3ccccc3)c2C2CCN(C(=O)OC(C)(C)C)CC2)c1	-10%	u
CCOC(=O)C1CCN(C(=O)c2ccc(-n3ccc4ccccc43)s2)CC1	-4%	u
CCc1ccc(NS(=O)(=O)c2ccc3[nH]cc(C(=O)NCCCOC(C)C)c(=O)c3c2)cc1	-4%	20µM*
Cc1ccc2c(c1)C1CCCC3C1N2CC(=O)N3Cc1ccccc1 (stereo not given)	-4%	13µM*
O=C(Nc1ccc(N2CCCCC2)c(Cl)c1)c1ccc(N2CCOCC2)c([N+](=O)[O-])c1	-3%	-1%
Cc1cccc(NC(=O)NCc2ccc3c(c2)cc(C)n3C)c1	6%	7.9µM*
CC(=O)Nc1ccc(NC(=O)c2cnn(-c3ccccc3)c2C2CCN(C(=O)OC(C)(C)C)CC2)cc1	-5%	-4%
COc1cc(C(=O)OC2CC[C@]3(C)C4CCC5[C@]6(O)CC(O)[C@]7(O)C(CN8CC(C)CCC8[C@]7(C)O)[C@]6(O)C[C@@]53O[C@]24O)cc(OC)c1OC (stereo not given in full)	-9%	-4%
Cc1ccc(S(=O)(=O)n2ccc(-c3cccc(OCc4c(F)cccc4Cl)c3)n2)cc1	5%	7.9µM*
SMILES	Cruzain Triton	Cruzain inh noDet
CCOC(=O)c1cc(-c2ccccc2)n(-c2cccc(C(=O)Nc3cccc(SC)c3)c2)c1C	1%	10µM*
Cc1cccc(NC(=O)c2cc3c([nH]c4ccccc43)c(C)n2)c1C	0%	u
CCc1ccc(CNC(=O)c2cnc3sc(N4CCCCCC4)nn3c2=O)cc1	0%	-5%
Cc1cc(C)n(C(C[N+](=O)[O-])c2ccc(Cl)cc2)n1 (stereo not given)	-5%	20µM*
CC(C)c1ccc(Nc2sc(C(=O)c3ccccc3)c(N)c2S(=O)(=O)c2ccccc2)cc1	0%	4µM*
CCCS(=O)(=O)c1nc(S(=O)(=O)c2ccc(C)cc2)c(NCc2ccco2)s1	-4%	0%
COc1cc(/C=C/c2nc(C#N)c(NC(C)c3ccccc3)o2)cc(OC)c1OC (stereo not given)	7%	u
COc1cccc(NS(=O)(=O)c2ccc3[nH]cc(C(=O)NCCc4ccc(C)cc4)c(=O)c3c2)c1	3%	13µM*
CCOC(=O)c1sc(NC(=O)CSc2nnnn2-c2ccccc2)c(C(=O)OCC)c1C	-3%	-17%
C=CCN(CC=C)S(=O)(=O)c1ccc(NC(=S)NC(=O)/C=C/c2cccc3ccccc23)cc1	3%	4µM*
O=C(CNc1cccc(Cl)c1)c1ccc(Cl)cc1	7%	32µM*
COc1cc(C2C(C#N)=C(N)Oc3c2ccc2ccccc32)ccc1OCC(=O)Nc1ccc(C)cc1 (stereo not given)	-3%	10µM*
CCCCCCCCCCCCCCC[C@H](O)[C@@H](N)CO	3%	2%
Cc1c(C(=O)O)oc2c1-c1nn(Cc3ccccc3Cl)cc1CC2	-5%	3%
O=C(NCCO)c1ccc(Cl)c(Cl)c1	3%	-3%
CCOc1ccc(NC(=O)c2ccc3[nH]c(C)c(C)c3c2)cc1	-8%	-19%
CN(C)CCNC(=O)c1cc2c(=O)n(C)c3ccccc3c2n1C	25µM*	u
Cc1ccc(NC(=O)NCc2c(-n3cccc3)sc3c2CCCC3)c(Cl)c1	-1%	0%
COCCOC(=O)c1c(N)n(Cc2ccco2)c2nc3ccccc3nc12	-5%	0%
O=C(NCCC1=CCCCC1)c1ccc2c(c1)N(Cc1cccc(Cl)c1)C(=O)c1ccccc1S2=O (stereo not given)	-2%	13µM*
CCOc1ccc(NC(=O)Cn2cc(C(=O)c3ccccc3)c(=O)c3cc4c(cc32)OCCO4)cc1	0%	12%
O=C(Nc1ccc(Cl)cc1)C1CCC(CNS(=O)(=O)c2ccc(Br)s2)CC1 (stereo not given)	-2%	25µM*
CCCn1c2ccccc2c2nnc(SC(CC)C(=O)Nc3cc(C)on3)nc21 (stereo not given)	-14%	-21%
Cc1cccn2c(=O)c(C(=O)NCc3ccccc3Cl)c(O)nc12	-2%	-5%
COc1ccccc1/C=C/c1nc(C#N)c(NCCc2ccccc2)o1	-7%	16µM*
SMILES	Cruzain Triton	Cruzain inh noDet
C/C1=C2N=C(/C=C3N=C(/C(C)=C4\[N-]C(C)(C5N=C1C(C)(CCC(=O)NCC(C)OP(=O)([O-])O[C@H]1C(O)C(n6cnc7cc(C)c(C)cc76)O[C@@H]1CO)C5CC(N)=O)C(C)(CC(N)=O)C4CCC(N)=O)C(C)(CC(N)=O)C\3CCC(N)=O)C(C)(C)C/2CCC(N)=O.[CH2-]C1OC(n2cnc3c(N)ncnc32)C(O)C1O.[Co] (stereo not given in full)	10µM*	13µM*
COc1ccc(Cl)cc1NC(=O)Cn1ncc2c3ccccc3n(C)c2c1=O	0%	-11%
CCOc1ccc(CNC(=O)c2ccc(-c3nc(CSc4ccc(C)cc4)c(C)o3)cc2)cc1	-1%	7%
CCCCCCC(=O)Nc1c(O)c2ccccc2[nH]c1=O	-1%	u
Brc1ccccc1-c1nnc(CSc2nncn2-c2ccccc2)o1	2%	-8%
COc1ccc(CCNc2ccncn2)cc1OC	5%	-3%
N#C/C(=C\c1cn(CCOc2ccccc2)c2ccccc12)C(=O)NCc1ccco1	14%	1%
O=C1c2ccccc2C(Nc2ccc3c(c2)OCO3)N1Cc1ccc2c(c1)OCO2 (stereo not given)	-4%	25µM*
O=[N+]([O-])c1ccc(N2CCCC2)cc1N/N=C1\CN2CCC1CC2	u	25µM*
Cc1cc(C)cc(-n2c(C)cc(C(=O)C(=O)Nc3nnc(C)s3)c2C)c1	-4%	u
COc1ccccc1-c1ccc2ncnc(NCc3cnc(C)cn3)c2c1	-4%	2%
CCCCCCNC(=O)c1c(O)c2ccccc2[nH]c1=O	0%	25µM*
